Hits are enriched below; roughly 1.1% of the tested compounds scored in any of these assays.
MOR-DOR ag-1: agonists of OPRM1-OPRD1 heterodimerization, primary screen, cell-based, luminescence; cells; activation, % at 9.3 µM; 0.3% of 340,000 active; AID 504326, 2011;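 also: 0% = vehicle-treated cells and 100% = reference agonist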
HTR5A ag ctr: HTR5A agonists in luminescence cell assay, primary screen, counter-screen for OPRM1-OPRD1 heterodimer agonist project, full-deck HTS; 5-hydroxytryptamine receptor 5A (Homo sapiens), P47898; cell-based; activation, % at 9.3 µM; 0.61% of 340,000 active; in the data active = activation mostly above about 9.5%, no sharp cut-off; inactive = mostly below about 7.6%;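 also: 0% = cells with vehicle only and 100% = reference agonist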
Target sequence (P47898 whole entry, looked up): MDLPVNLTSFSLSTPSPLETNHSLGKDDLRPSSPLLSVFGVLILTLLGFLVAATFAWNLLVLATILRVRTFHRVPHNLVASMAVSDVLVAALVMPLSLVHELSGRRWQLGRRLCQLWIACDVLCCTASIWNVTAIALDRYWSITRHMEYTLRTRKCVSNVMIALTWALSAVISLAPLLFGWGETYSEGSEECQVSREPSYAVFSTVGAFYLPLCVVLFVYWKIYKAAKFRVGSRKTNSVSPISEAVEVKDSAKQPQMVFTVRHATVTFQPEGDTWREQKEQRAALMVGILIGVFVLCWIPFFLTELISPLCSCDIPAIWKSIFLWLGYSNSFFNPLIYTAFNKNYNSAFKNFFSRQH
A1 inh: caspase 3/7 activation in MEF A1-2A-BIM cells, primary screen, A1 inhibitor project, cell-based, luminescence, HTS | 0.066% of 330,000 active | Caspase-Glo 3/7 luminescence, 3 h; percent of clofoctol response, vehicle zero | caspase activation, % (concentration not given with the values);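 active = over half of replicate activation scores above 10%, or exactly half above 10 with the replicate mean above 10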
HTR5A inv ag: HTR5A inverse agonists in luminescence cell assay, primary screen, counter-screen for OPRM1-OPRD1 heterodimer inverse agonist project, full-deck HTS; AID 504634, 2011; 0.083% of 340,000 active; 5-hydroxytryptamine receptor 5A (Homo sapiens), P47898; HTR5A cell line, inverse agonism; inhibition, % at 9.3 µM; in the data active = inhibition mostly above about 23%, no sharp cut-off; inactive = mostly below about 18%;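 also: 0% = cells with DMSO and 100% = no-cell wells with DMSO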
MOR-DOR inv ag: inverse agonists of MOR-DOR heterodimerization, primary screen, cell-based, luminescence | inhibition, % at 9.3 µM | Mu-type opioid receptor (Homo sapiens) + Delta-type opioid receptor (Homo sapiens), … | 0.21% of 340,000 active | AID 504357, 2011 | cell-based MOR-DOR heterodimer luminescence, inverse agonism; in the data active = inhibition above about 22%, passing the limit was not always enough;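 also: 0% = cells with DMSO and 100% = wells without cells with DMSO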
MOR-DOR ag-2: OPRM1-OPRD1 heterodimerization promoters, counter-screen for HTR5A agonist project, cell-based, luminescence; shares compounds with HTR5A ag ctr; U2OS counter-screen cells, complementation luminescence, 3 h; AID 504913, 2011; 13% of 800 active; activation, % at 9.3 µM
HTR5A ag conf: HTR5A agonists, retest of hits, confirmation, cell-based, luminescence | 17% of 800 active | activation, % at 9.3 µM | AID 504915, 2011 | shares compounds with HTR5A ag ctr | HTR5A agonist cell assay; in the data active = activation above about 17%;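 also: 0% = cells with vehicle only and 100% = full reference agonist response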
Active calls of the source: *; . = not tested or not shown. Rule as the data show it, unless noted: active = activation above about 18%; inactive = the rest.

SMILES | MOR-DOR ag-1 | HTR5A ag ctr | A1 inh | HTR5A inv ag | MOR-DOR inv ag | MOR-DOR ag-2 | HTR5A ag conf
CCC(=NCCc1c[nH]c2ccccc12)c1c(O)n(C)c(=O)n(C)c1=O | 1 | 40* | -1 | -124 | -7 | 1 | 1
CC(=NCCc1c[nH]c2ccccc12)c1c(O)n(Cc2ccccc2)c(=O)[nH]c1=O | -1 | 8 | 0 | -82 | 4 | . | .
CC(OC(=O)c1cn(C)c2ccccc12)C(=O)N1CCCC1 (configuration not stated) | -4 | 4 | 0 | -28 | 14 | . | .
Cc1cc(OCC(=O)N2CCCN(C)CC2)ccc1Cl | -2 | 3 | 1 | 19 | 8 | . | .
CCCCCCC(Cl)(Cn1ccnc1)c1ccccc1 (configuration not stated) | 8 | 0 | 0 | 0 | -38 | . | .
Cc1cccc(CSc2nc3c(cc2C#N)CN(C)CC3)c1 | -3 | 20* | 0 | -51 | 18 | 0 | 0
CC(Cc1ccccc1)NC(=O)Cc1ccc(N(C)C)cc1 (configuration not stated) | -1 | 1 | 1 | 27 | 6 | . | .
CCC(=NCCc1c[nH]c2ccccc12)c1c(O)n(-c2ccc(C)cc2)c(=O)[nH]c1=O | 0 | 19* | 0 | -113 | 2 | 0 | -8
Fc1ccccc1CNCCc1c[nH]c2ccccc12 | -2 | 25* | 2 | -88 | 9 | 2 | 39*
COc1nc2ccccc2nc1N1CCN(C)CC1 | -1 | 20* | 1 | -79 | 7 | 4 | 6
NCCc1c[nH]c2ccc(OCc3ccccc3)cc12 | 0 | 33* | 0 | -86 | 0 | 0 | 1
CCN(CC)c1ccc(N=Cc2c(O)n(-c3ccccc3C)c(=O)[nH]c2=O)cc1 | 3 | 18* | 0 | -26 | -18 | 13 | 5
CN1CC=C(c2c[nH]c3ccccc23)CC1 | -1 | 23* | 0 | -70 | 6 | -2 | -1
Cn1cc(C(O)CN2CCCCC2)c2ccccc21 (configuration not stated) | -1 | 0 | 0 | 0 | 3 | . | .
CN1C[C@H](CO)C=C2c3cccc4[nH]cc(c34)C[C@H]21 | 4 | 60* | -1 | 13 | -22 | 11 | 2
Clc1cccc(CNCCc2ccc3c(c2)OCO3)c1 | 2 | -5 | 0 | 19 | -11 | . | .
c1ccc2c(c1)[IH]c1ccccc1-2 | 10 | 2 | . | -10 | -54 | . | .
CC[C@H]1CN(C)CCc2c([nH]c3ccccc23)C(=O)C[C@@H]1/C(=C\OC)C(=O)OC | -3 | 4 | 0 | 16 | 13 | . | .
Cc1[nH]nc2ccc(-c3cncc(OC[C@@H](N)Cc4c[nH]c5ccccc45)c3)cc12 | 17 | 15 | . | -37 | -94 | . | .
CCCCc1ccc2[nH]cc(CCN)c2c1 | 5 | 97* | -1 | -231 | -31 | -2 | -7
CN1CCN(Cc2cc3c(cc2[N+](=O)[O-])OCO3)CC1 | 0 | 2 | -1 | -7 | 1 | . | .
COc1ccc(C(CN(C)C)C2(O)CCCCC2)cc1 (configuration not stated) | -2 | -3 | 1 | -18 | 12 | . | .
